According to PubChem BioAssay AID1619 (SRMLSC, 2009):
About 830 (0.38%) of roughly 220,000 compounds were called active.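 How the source made its calls: active means compound inhibiting the enzyme by more than half at any dose during confirmatory dose-response retesting; inconclusive means strong single-dose inhibitors picked by rank but not retested; inactive means the rest.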 Only a sample is shown. Entries with a potency or affinity are not part of this list.

Target: Leucine aminopeptidase (Plasmodium falciparum (isolate 3D7)) (UniProt Q8IL11)
Assay: P. falciparum M17LAP inhibitors, primary screen, biochemical, fluorogenic H-Leu-NHMec substrate, 1536-well (AID 1619);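 further: plate controls were full reaction with DMSO carrier for no effect and no enzyme background for full effect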
Settings: recombinant M17LAP, H-Leu-NHMec fluorogenic kinetic assay; at 30 µM; active compounds read high

Chain of Leucine aminopeptidase (Plasmodium falciparum (isolate 3D7)) (Q8IL11 whole entry, looked up): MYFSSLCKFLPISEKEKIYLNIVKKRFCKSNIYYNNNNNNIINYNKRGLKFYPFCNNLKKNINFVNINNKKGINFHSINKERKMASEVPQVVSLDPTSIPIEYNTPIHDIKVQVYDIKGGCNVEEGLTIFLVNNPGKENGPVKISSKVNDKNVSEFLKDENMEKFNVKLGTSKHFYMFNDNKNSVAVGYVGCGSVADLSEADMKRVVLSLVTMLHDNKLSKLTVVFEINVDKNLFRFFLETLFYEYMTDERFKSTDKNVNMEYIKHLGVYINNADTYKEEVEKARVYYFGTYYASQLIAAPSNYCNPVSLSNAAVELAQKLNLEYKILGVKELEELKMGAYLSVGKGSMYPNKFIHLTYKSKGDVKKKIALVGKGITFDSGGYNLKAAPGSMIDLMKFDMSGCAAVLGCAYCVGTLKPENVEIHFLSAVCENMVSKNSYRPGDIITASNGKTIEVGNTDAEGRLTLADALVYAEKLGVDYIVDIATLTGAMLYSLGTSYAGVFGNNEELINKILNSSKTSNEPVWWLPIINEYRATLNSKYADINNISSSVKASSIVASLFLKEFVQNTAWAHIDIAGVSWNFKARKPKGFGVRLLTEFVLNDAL

inhibition, inactive:
Cn1nnnc1SCC1=C(C(=O)O)N2C(=O)C(NC(=O)C3CC3c3ccccc3)C2SC1 (stereo unspecified) 20.4%
Cc1nn(C(C)C(=O)NC2C(=O)N3C(C(=O)O)=C(CSc4nnnn4C)CSC23)cc1Cl (stereo unspecified) 48.7%
COc1ccc(Cn2cnc3c([N+](=O)[O-])c(C)c(C)cc32)cc1 16.7%
O=C(Cc1csc(N2CCOCC2)n1)N/N=C/c1ccc(F)cc1 45.5%
COc1ccccc1NC(=O)Nc1cc(C(C)C)ccc1C 3.16%
COc1cc(/C=C2/NC(=O)N(Cc3ccccc3F)C2=O)ccc1O -1.31%
CCOc1cc(/C=C2\C(=O)N(CCc3ccc(OC)c(OC)c3)C(C)=C2C(=O)OC)ccc1O 7.43%
COc1ccc(C(=O)Nc2ccc(Cl)cc2C(=O)NCCN2CCOCC2)cc1 5.43%
Cc1ccc(S(=O)(=O)NNC(=O)CC#N)cc1 5.13%
COc1cc(/C=C2\SC(=N)N(c3ccc4c(c3)OCO4)C2=O)cc(OC)c1O 1.69%
Cc1cccc(NC(=O)CN2C(=O)S/C(=C\c3ccc(-c4cccc(C(=O)O)c4C)o3)C2=O)c1 4.08%
COc1ccccc1N1C(=N)S/C(=C\c2ccc(-c3ccccc3C(=O)O)o2)C1=O 61.1%
N=C1S/C(=C\c2ccco2)C(=O)N1c1ccc2c(c1)OCO2 6.49%
O=C(COC(=O)Cc1ccc(Br)cc1)NCC1CCCCC1 1.79%
CCOC(=O)N1CCN(C(=O)CSc2ccc(-c3cccnc3)nn2)CC1 -5.54%
Cc1c(O)ccc(-c2n[nH]c(C(=O)O)c2-c2nc3ccccc3s2)c1O -2.67%
Oc1ccc(-c2nc3ccccc3s2)c(O)c1 -4.82%
Cc1nc2ccccn2c1C(=O)CSc1ccccc1 24.3%
CCOC(=O)Cc1n[nH]c(=O)c2ccccc12 1.58%
O=C(NCc1ccccn1)c1cc(-c2ccccc2)on1 8.29%
CCOC(=O)CSc1nnc(-c2ccco2)n1-c1ccccc1 11.8%
CCOC(=O)CSc1nnc(-c2ccoc2C)n1-c1ccc(C)cc1 14.1%
COC(=O)CSc1nnc(-c2ccco2)n1-c1ccc(C)cc1 13.9%
CC(C)OC(=O)CSc1nnc(-c2ccco2)n1N 6.79%
Cc1ccc(OCCn2c(=O)oc3ccc(C)cc32)cc1 13.7%
Cn1c(SCC(N)=O)nnc1C1CCN(C(=O)NC2CCCCC2)CC1 -3.93%
COc1ccc(OC)c(NC(=O)C2CCCCC2C(=O)O)c1 (stereo unspecified) 40.9%
COc1ccc(C)cc1NC(=O)C1CCCCC1C(=O)O (stereo unspecified) 52.8%
COc1ccc(OC)c(NC(=O)C2CC(C)=C(C)CC2C(=O)O)c1 (stereo unspecified) 34.4%
COc1ccc(C(C)(C)C)cc1NC(=O)C1C2C=CC(C2)C1C(=O)O (stereo unspecified) 7.82%
COc1ccc2cc(C(c3nnnn3CCc3ccccc3)N3CCCC(C)C3)c(=O)[nH]c2c1 (stereo unspecified) 10.6%
CCCCNS(=O)(=O)c1ccc(S(=O)(=O)N2CCC3(CC2)OCCO3)cc1 -5.01%
COC(=O)C1=C(NC(=O)COc2ccc(Cl)cc2Cl)CCS1 49.6%
CC(C)(C)S(=O)(=O)/C(C#N)=N/Nc1ccc(S(C)(=O)=O)cc1 43.2%
CC(C)(C)S(=O)(=O)/C(C#N)=N/Nc1ccc(S(N)(=O)=O)cc1 16.4%
CC(C)(C)S(=O)(=O)/C(C#N)=N/Nc1ccc(Cl)cc1 12.6%
CC(C)(C)c1ccc(N/N=C(\C#N)S(=O)(=O)C(C)(C)C)cc1 23.4%
CC(C)(C)S(=O)(=O)/C(C#N)=N/Nc1ccc(C#N)cc1 19.9%
COc1ccc(N/N=C(/C#N)S(=O)(=O)C(C)(C)C)cc1 5.23%
Cn1c(SCc2ccc(Cl)cc2)nc(C(F)(F)F)cc1=O -4.09%
CCN(CC)C(=O)C(=O)c1cn(CC(=O)NCC2CCCO2)c2ccccc12 (stereo unspecified) -6.14%
Cc1cccc(NC(=O)c2nc[nH]c2C(=O)NCC(=O)OC(C)(C)C)c1 -3.35%
O=C(NCC1CCCO1)c1csc(Nc2cccc3ccccc23)n1 (stereo unspecified) 4.77%
O=C(COc1cccc(NC(=O)c2ccco2)c1)c1ccccc1 -14.2%
O=C(NCCN1CCOCC1)c1ccc(NC(=O)C2COc3ccccc3O2)cc1 (stereo unspecified) 3.85%
CCOc1ccc(-n2c(COc3ccccc3)nnc2SCC(N)=O)cc1 -3.38%
Cc1ccc(NC(=O)Cn2nc(C)c3ccccc3c2=O)cc1 23.3%
Cc1nn(CC(=O)Nc2ccccc2)c(=O)c2ccccc12 20%
CC1=C(C)CC(C(=O)NNC(=O)c2csc(C)c2C)C(C(=O)O)C1 (stereo unspecified) 44.2%
CC(C)(C)C1CCc2c(C(=O)N/N=C/c3cccs3)csc2C1 (stereo unspecified) 1.12%
CC1=C(C)CC(C(=O)NNC(=O)c2ccccc2)C(C(=O)O)C1 (stereo unspecified) 32.1%
Cc1scc(C(=O)NNC(=O)CCC(=O)O)c1C 1.05%
CC(C)(C)C1CCc2c(C(=O)NNC(=O)/C=C/C(=O)O)csc2C1 (stereo unspecified) 43.8%
CCNC(=S)NNC(=O)c1csc2c1CCC(C)C2 (stereo unspecified) -1.92%
COCc1cc(C)nc(SCc2nc3ccccc3c(=O)[nH]2)c1C#N -5.07%
CCOC(=O)c1cc(-c2ccccc2)sc1NC(=O)C(C)N1C(=O)c2ccccc2C1=O (stereo unspecified) -1.18%
Nc1cc(-c2ccco2)no1 -0.59%
O=C1c2[nH]nc(-c3ccccc3O)c2C(c2ccccc2F)N1Cc1ccco1 (stereo unspecified) 16%
O=C(C(c1ccccc1)c1ccccc1)N1CCN(c2ccccn2)CC1 4.89%
COc1ccc2sc(N3C(=O)CC(Cc4cccc(C)c4)C3=O)nc2c1 (stereo unspecified) 29.4%
CC(=O)c1nc(N2C(=O)C3CC=C(C)CC3C2=O)sc1C (stereo unspecified) 7.37%
